# Assay results: PubChem BioAssay AID2158 (National Center for Advancing Translational Sciences (NCATS), 2009)
# Where “and” joins values, the source holds several entries; their conditions need not be identical. Equal entries are not always repeated. Results filed as inconclusive are left out. Unmarked numbers belong to inactive results. Calls of active or inactive are those of the source. Calls follow the shape of the dose curve; as a rule, active = well fitted inhibition curve with a large enough effect; inconclusive = small, poorly fitted or top-dose-only effect; inactive = no such curve, though single readings can be large or run the other way.
# Biological target: Cruzipain (Trypanosoma cruzi) (UniProt P25779)
# Experiment: Confirmation qHTS Assay for Inhibitors of Cruzain; also: nearly all actives have a fitted effect of over 40% in size;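 as to activity change, negative = inhibition: plate controls were uninhibited enzyme control for no effect and buffer wells lacking enzyme for full effect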
# Conditions: purified cruzain, Z-FR-AMC fluorescence, 0.01% Triton
# Procedure, shortened: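 Purified cruzain, 1.5 nM, pre-incubated 15 min at room temperature with compound in 100 mM sodium acetate pH 5.5, 5 mM DTT, 0.01% Triton X-100. Then 2 uM Z-FR-AMC added; AMC fluorescence (ex 360/em 450 nm) increase over 60 s gave reaction progress.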
# Potency is read from the fitted curve at half-maximal effect.
# Cruzipain (Trypanosoma cruzi), sequence (P25779 123-467 limits assumed): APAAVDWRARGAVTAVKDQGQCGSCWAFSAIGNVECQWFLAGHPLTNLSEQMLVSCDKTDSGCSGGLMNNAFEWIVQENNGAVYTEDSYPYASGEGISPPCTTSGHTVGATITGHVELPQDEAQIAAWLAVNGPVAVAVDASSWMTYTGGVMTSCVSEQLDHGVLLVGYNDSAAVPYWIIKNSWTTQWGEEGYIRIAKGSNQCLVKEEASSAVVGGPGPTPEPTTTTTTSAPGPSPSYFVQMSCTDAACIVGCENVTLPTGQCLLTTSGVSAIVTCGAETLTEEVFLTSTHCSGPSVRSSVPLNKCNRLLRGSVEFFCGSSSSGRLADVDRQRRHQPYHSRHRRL
Structure (SMILES),Potency,"activity change, negative = inhibition [%]"
Cc1ccccc1OCCn1c(CCNC(=O)C2CCCCC2)nc2ccccc21,631 nM (active) and 1 µM (active),–
N#CN1CCC(NC(=O)c2cccc(C(F)(F)F)c2)CC1,–,-5.22
COc1ccc(-c2nn3c(-c4cc(-c5ccccc5)n[nH]4)nnc3s2)cc1,–,-14.7
O=C(CNC(=O)C1CCCCC1)OCC(=O)c1ccccc1,6.31 µM (active),–
CCc1ccc2[nH]c(=O)c(CN(Cc3ccco3)Cc3nnnn3Cc3ccco3)cc2c1,–,-11.7
Cc1ccc2[nH]c(=O)c(CN(CCO)Cc3nnnn3Cc3ccco3)cc2c1,–,-3.64
CCCCNC(=O)Cn1c(SCc2ccccc2C)nc2ccncc21,–,-24.9
COc1cccc(NC(=O)C(OC(=O)CNC(=O)c2ccccc2)c2ccccc2)c1 (centres undefined),12.6 µM (active),–
CCOC(=O)C(C(=O)OCC)N(C#N)c1nc(SC)nc(N(C)C)n1,5.01 µM (active),–
O=c1c2ccccc2sc2nc(C3CCCCC3)n(Cc3ccco3)c(=O)c12,25.1 µM (active),–
O=C(COC(=O)CNC(=O)C1CCCCC1)NC1CCCC1,12.6 µM (active),–
CC(C)(C)c1ccc(OCCn2c(CCNC(=O)C3CCCCC3)nc3ccccc32)cc1,6.31 µM (active),–
Cc1ccc(C(=O)NCC(=O)OCC(=O)c2ccc3ccccc3c2)cc1,12.6 µM (active),–
O=C(CNC(=O)C1CCCCC1)OC(C(=O)c1ccccc1)c1ccccc1 (centres undefined),1.26 µM (active),–
CCOc1ccc(-c2csc(NC(=O)c3ccc(S(=O)(=O)N4CCc5ccccc5C4)cc3)n2)cc1,–,-11
N#CN1CCC(NS(=O)(=O)c2ccc(C(F)(F)F)cc2)CC1,–,-6.95
COc1cccc(C(=O)NC2CCN(C#N)CC2)c1,–,-6.95
CCCNc1nc(C#N)nc(Nc2ccccc2)n1,0.794 µM (active),–
CCOC(=O)CNC(=O)C1CCCCC1,–,-11.9
Cc1ccccc1OCC(=O)NCC(=O)OC(c1ccccc1)c1ccccc1,–,-14.6

Structure (SMILES),Potency,"activity change, negative = inhibition [%]"
O=C(CNC(=O)c1cccc(Cl)c1)OC(C(=O)Nc1cc(C(F)(F)F)ccc1Cl)c1ccccc1 (centres undefined),12.6 µM (active),–
O=C(Cc1nnc(-c2nc3ccccc3[nH]2)o1)Nc1cc(C(F)(F)F)ccc1Cl,–,-0.284
CCN(CCO)c1nc(SC)nc2c1sc1nc(-c3ccco3)c3c(c12)CCC3,17.8 µM (active),–
CCc1ccc2[nH]c(=O)c(CN(Cc3cccnc3)Cc3nnnn3Cc3ccccc3)cc2c1,–,-20.9
COc1ccccc1-c1nn2c(-c3cc(C)[nH]n3)nnc2s1,–,-12.2
Clc1ccc2[nH]c3c(NCCCN4CCOCC4)ncnc3c2c1,12.6 µM (active),–
CC(=O)n1cc(/C=C2/N=C(c3ccccc3)OC2=O)c2ccccc21,0.794 µM (active),–
CCNc1nc(C#N)nc(Nc2ccccc2)n1,0.708 µM (active),–
COc1ccc(N=Cc2nc(-c3ccccc3)oc2OC(=O)c2ccccc2)cc1,–,-22
Cn1nc(-c2ccncc2)nc2c(=O)n(C)c(=O)nc1-2,0.891 µM (active),–
Cc1ccc2[nH]c(=O)c(NC(N)=S)nc2c1,–,-16.5
Cc1ccc(S(=O)(=O)NC(N)=NCCC[C@@H](N)C(=O)Nc2cc(C(F)(F)F)ccc2Cl)cc1,–,-17.2
CCOc1ccc(NC(=O)c2ccc(CNc3c(NC4CCCCC4)c(=O)c3=O)cc2)cc1,–,1.77
N#Cc1nc(N2CCCCC2)nc(N2CCCCC2)n1,8.91 µM (active),–
CCc1ccc(-c2nc3c(=O)n(C)c(=O)nc-3n(CC)n2)cc1,2.51 µM (active),–
COC(=O)CCC(C)C1CCC2C3C(O)C[C@@H]4CC(O)CC[C@@]4(C)C3CC(O)[C@]12C (some centres undefined),–,-0.647
CC(C)(C)Nc1nc(C#N)nc(Nc2ccccc2)n1,2.24 µM (active),–
Cc1ccc(OCCCn2c(CCNC(=O)C3CCCCC3)nc3ccccc32)cc1,0.794 µM (active),–
CC(C)CNc1nc(C#N)nc(Nc2ccccc2)n1,0.891 µM (active),–
